Laboratory results from PubChem BioAssay AID1159580 (chemical genetic matrix, 2015).
“And” between values parts separate entries of the source, which are not always exact repeats. Equal entries are not always repeated. The whole screen tested about 5,500 compounds, of which about 2,000 (36%) were called active. Roughly 18% stayed inconclusive and do not appear here. Rule as the data show it: active = normalized growth mostly below about 0.91 (no sharp cut-off); inconclusive = no clear call, values can overlap the other calls; inactive = mostly above about 0.92. The list shows a part of the results.

Test: chemical genetic growth profiling, strain panel (AID 1159580);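 also: tested at 20 µM; growth read once vehicle control cultures reached saturation at 30 °C; 1 = growth at the plate median or of vehicle wells; lower values mean less growth of the strain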
Settings: S. cerevisiae deletion strains, growth OD

Measured: normalized growth

COc1ccc2ccc(=O)oc2c1
inactive: locus YAL013W, strain DEP1, active compounds read low 1.01 | locus YAL021C, strain ccr4, active compounds read low 1 | locus YAL026C, strain drs2, active compounds read low 1 | locus YAL030W, strain snc1, active compounds read low 1 | locus YBL061C, strain skt5, active compounds read low 1 | locus YBR009C, strain hhf1, active compounds read low 1.02 | locus YBR021W, strain FUR4, active compounds read low 0.997 | locus YBR023C, strain chs3, active compounds read low 1.01 | locus YBR171W, strain sec66, active compounds read low 0.988 | locus YBR229C, strain ROT2, active compounds read low 1.02 | locus YBR231C, strain swc5, active compounds read low 0.987 | locus YBR279W, strain paf1, active compounds read low 1 | locus YCL011C, strain gbp2, active compounds read low 0.98 | locus YCL016C, strain dcc1, active compounds read low 1 | locus YCL029C, strain bik1, active compounds read low 0.999 | locus YCL061C, strain MRC1, active compounds read low 1 | locus YCL069W, strain vba3, active compounds read low 0.988 | locus YCR088W, strain abp1, active compounds read low 0.992 | locus YDL005C, strain med2, active compounds read low 0.996 | locus YDL035C, strain GPR1, active compounds read low 1.04 | locus YDL040C, strain nat1, active compounds read low 1 | locus YDL074C, strain BRE1, active compounds read low 1.04 | locus YDL101C, strain DUN1, active compounds read low 1.01 | locus YDL185W, strain tfp1, active compounds read low 1.03 | locus YDL192W, strain arf1, active compounds read low 1.01 | locus YDR001C, strain nth1, active compounds read low 0.991 | locus YDR069C, strain doa4, active compounds read low 0.99 | locus YDR101C, strain arx1, active compounds read low 0.985 | locus YDR137W, strain rgp1, active compounds read low 0.977 | locus YDR150W, strain NUM1, active compounds read low 1.01 | locus YDR159W, strain sac3, active compounds read low 0.973 | locus YDR162C, strain NBP2, active compounds read low 1.03 | locus YDR195W, strain ref2 1.01 | locus YDR297W, strain sur2, active compounds read low 1 | locus YDR318W, strain mcm21, active compounds read low 1.02 | locus YDR334W, strain swr1, active compounds read low 0.987 | locus YDR335W, strain msn5, active compounds read low 0.998 | locus YDR388W, active compounds read low 1.04 | locus YDR392W, strain spt3, active compounds read low 0.964 | locus YDR502C, strain sam2, active compounds read low 1.02 | locus YEL003W, strain gim4, active compounds read low 1.01 | locus YEL037C, strain rad23, active compounds read low 1 | locus YEL061C, strain CIN8 (second series), active compounds read low 0.983 | locus YEL061C, strain CIN8, active compounds read low 1.01 | locus YER015W, strain faa2, active compounds read low 1 | locus YER016W, strain bim1, active compounds read low 1 | locus YER110C, active compounds read low 1.02 | locus YER111C, strain swi4, active compounds read low 0.998 | locus YER155C, strain BEM2 (second series), active compounds read low 0.97 | locus YER155C, strain BEM2, active compounds read low 1 | locus YER167W, strain BCK2, active compounds read low 1.01 | locus YFR010W, strain ubp6, active compounds read low 0.98 | locus YGL078C, strain dbp3, active compounds read low 1.01 | locus YGL086W, strain mad1, active compounds read low 1.02 | locus YGL167C, strain pmr1, active compounds read low 1.02 | locus YGL173C, strain kem1, active compounds read low 1.02 | locus YGL227W, strain vid30, active compounds read low 0.983 | locus YGL240W, strain doc1, active compounds read low 0.973 | locus YGL248W, strain PDE1, active compounds read low 1.05 | locus YGL253W, strain hxk2, active compounds read low 0.986 | locus YGR135W, strain pre9, active compounds read low 1.01 | locus YGR252W, strain gcn5, active compounds read low 0.964 | locus YHR013C, strain ard1, active compounds read low 1.04 | locus YHR027C, strain rpn1, active compounds read low 0.999 | locus YHR030C, strain SLT2, active compounds read low 1.02 and 0.994 | locus YHR079C, strain IRE1 (second series), active compounds read low 1.01 | locus YHR079C, strain IRE1, active compounds read low 0.997 | locus YHR094C, strain hxt1, active compounds read low 1.04 | locus YHR129C, strain ARP1, active compounds read low 1.02 | locus YHR142W, strain chs7, active compounds read low 1.01 | locus YHR200W, strain rpn10, active compounds read low 1.01 | locus YIL066C, strain RNR3, active compounds read low 1.02 | locus YIL073C, strain SPO22, active compounds read low 1.11 | locus YIL125W, strain kgd1, active compounds read low 1.03 | locus YIR030C, strain dcg1, active compounds read low 1.01 | locus YJL092W, strain hpr5, active compounds read low 0.998 | locus YJL095W, strain BCK1 (second series), active compounds read low 1.01 | locus YJL095W, strain BCK1, active compounds read low 1.01 and 1.02 | locus YJL115W, strain asf1, active compounds read low 0.992 | locus YJL129C, strain trk1, active compounds read low 0.99 | locus YJL134W, strain LCB3, active compounds read low 1.01 | locus YJL154C, strain vps35, active compounds read low 0.999 | locus YJL164C, strain tpk1, active compounds read low 1.02 | locus YJL166W, strain qcr8, active compounds read low 1.01 | locus YJL168C, strain set2, active compounds read low 1.02 | locus YJL187C, strain SWE1 (second series), active compounds read low 1.02 | locus YJL187C, strain SWE1, active compounds read low 0.995 | locus YJR066W, strain TOR1, active compounds read low 0.934 | locus YKL009W, strain mrt4, active compounds read low 1 | locus YKL068W, active compounds read low 1.04 | locus YKL085W, strain MDH1 (second series), active compounds read low 1.02 | locus YKL085W, strain MDH1, active compounds read low 1.02 | locus YKL160W, strain elf1, active compounds read low 1.02 | locus YKR001C, strain vps1, active compounds read low 1.03 | locus YKR026C, strain gcn3, active compounds read low 0.98 | locus YKR091W, strain srl3, active compounds read low 1.02 | locus YLL001W, strain dnm1, active compounds read low 0.985 | locus YLL026W, active compounds read low 1 | locus YLL041C, strain sdh2, active compounds read low 0.996 | locus YLR027C, strain aat2, active compounds read low 0.992 | locus YLR039C, strain RIC1, active compounds read low 1.15 | locus YLR058C, strain SHM2, active compounds read low 1.02 | locus YLR102C, strain apc9, active compounds read low 1.03 | locus YLR113W, strain HOG1, active compounds read low 1.02 | locus YLR221C, strain rsa3, active compounds read low 0.987 | locus YLR258W, strain gsy2, active compounds read low 1.02 | locus YLR262C, strain YPT6 (second series), active compounds read low 1.02 | locus YLR268W, strain sec22, active compounds read low 1.02 | locus YLR320W, strain mms22, active compounds read low 0.993 | locus YLR330W, strain CHS5, active compounds read low 1.03 | locus YLR342W, strain FKS1 (second series), active compounds read low 1.05 | locus YLR342W, strain FKS1, active compounds read low 1 | locus YLR357W, strain rsc2, active compounds read low 0.984 | locus YLR370C, strain arc18, active compounds read low 0.989 | locus YLR371W, strain rom2, active compounds read low 1.05 | locus YLR384C, strain iki3, active compounds read low 0.995 | locus YLR418C, strain cdc73, active compounds read low 1.02 | locus YML016C, strain PPZ1, active compounds read low 1.02 | locus YML032C, strain rad52, active compounds read low 0.997 | locus YML120C, strain ndi1, active compounds read low 0.999 | locus YML124C, strain tub3, active compounds read low 1.02 | locus YMR058W, strain fet3, active compounds read low 0.98 | locus YMR078C, strain ctf18, active compounds read low 1.01 | locus YMR125W, strain sto1, active compounds read low 0.984 | locus YMR129W, active compounds read low 1.01 | locus YMR205C, strain PFK2, active compounds read low 1.06 | locus YMR223W, strain ubp8, active compounds read low 1.02 | locus YMR231W, strain pep5, active compounds read low 0.996 | locus YMR307W, strain GAS1, active compounds read low 1.09 | locus YNL067W, strain RPL9B, active compounds read low 1.01 | locus YNL071W, strain lat1, active compounds read low 1.01 | locus YNL153C, strain GIM3, active compounds read low 1.01 | locus YNL183C, strain NPR1, active compounds read low 0.949 | locus YNL209W, strain ssb2, active compounds read low 1.01 | locus YNL233W, strain BNI4, active compounds read low 1.04 | locus YNL248C, strain rpa49, active compounds read low 0.974 | locus YNL250W, strain rad50, active compounds read low 1.07 | locus YNL271C, strain bni1, active compounds read low 1.01 | locus YNL298W, strain CLA4, active compounds read low 0.997 | locus YNL307C, strain MCK1, active compounds read low 1.03 | locus YNL322C, strain KRE1 (second series), active compounds read low 1 | locus YNL322C, strain KRE1, active compounds read low 1 | locus YNR049C, strain mso1, active compounds read low 1 | locus YNR052C, strain pop2, active compounds read low 1.04 | locus YOL006C, strain TOP1, active compounds read low 1.09 | locus YOL012C, strain htz1 0.887 | locus YOL147C, strain pex11, active compounds read low 1.02 | locus YOR001W, strain rrp6, active compounds read low 0.954 | locus YOR061W, strain CKA2, active compounds read low 1.02 | locus YOR069W, strain VPS5, active compounds read low 0.999 | locus YOR070C, strain gyp1, active compounds read low 1.01 | locus YOR080W, strain dia2, active compounds read low 1 | locus YOR083W, strain WHI5, active compounds read low 1.06 | locus YOR106W, strain vam3, active compounds read low 1.01 | locus YOR136W, strain idh2, active compounds read low 1.01 | locus YOR144C, strain elg1, active compounds read low 1.01 | locus YOR184W, strain ser1, active compounds read low 1 | locus YOR231W, strain MKK1, active compounds read low 1.01 | locus YOR265W, strain rbl2, active compounds read low 0.996 | locus YOR270C, strain vph1, active compounds read low 1.07 | locus YOR290C, strain snf2, active compounds read low 0.995 | locus YOR316C, strain cot1, active compounds read low 1.01 | locus YPL051W, strain arl3, active compounds read low 0.995 | locus YPL055C, strain LGE1, active compounds read low 1.07 | locus YPL078C, strain atp4, active compounds read low 1.01 | locus YPL106C, strain sse1, active compounds read low 0.98 | locus YPL240C, strain hsp82, active compounds read low 0.995 | locus YPL241C, strain CIN2, active compounds read low 1.02 | locus YPL256C, strain CLN2, active compounds read low 0.994 | locus YPR119W, strain clb2, active compounds read low 1.01 | locus YPR141C, strain kar3, active compounds read low 1.01 | locus YPR163C, strain tif3, active compounds read low 1.02 | locus YPR167C, strain met16, active compounds read low 1.02 | strain wtn01, active compounds read low 1.01
